Active and inactive are the calls of the source. How the source made its calls: active means hit-call score of the fitted dose curve at least 0.9, where 1 is the maximum; inactive means score below 0.9.
Legend:
[1] = target: CCAAT/enhancer-binding protein beta (Homo sapiens) (UniProt P17676); assay: ATG_C_EBP_CIS: Attagene CIS-FACTORIAL HepG2 Assay for human CCAAT/Enhancer Binding Protein (C/EBP) beta (AID 2282927); details: HepG2 Attagene cis-factorial transcription factor reporter; actives raise or lower the signal
Chain of CCAAT/enhancer-binding protein beta (Homo sapiens) (P17676 whole entry, looked up): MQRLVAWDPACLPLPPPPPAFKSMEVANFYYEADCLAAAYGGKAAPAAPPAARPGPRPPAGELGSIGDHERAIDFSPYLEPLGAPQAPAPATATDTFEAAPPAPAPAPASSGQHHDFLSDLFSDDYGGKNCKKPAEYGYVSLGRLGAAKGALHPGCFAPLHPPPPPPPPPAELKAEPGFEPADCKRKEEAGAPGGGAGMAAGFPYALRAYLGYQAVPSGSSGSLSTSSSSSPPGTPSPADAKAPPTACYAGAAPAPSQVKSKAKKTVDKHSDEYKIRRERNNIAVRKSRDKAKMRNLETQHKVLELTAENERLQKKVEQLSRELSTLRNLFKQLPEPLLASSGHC
Method in brief: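 HepG2 transiently transfected with multiplexed reporter units under cis-regulatory promoters reporting endogenous C/EBPb activity. After 24 h exposure, reporter mRNA assayed by RT-PCR, fluorescent labelling, HpaI digestion and capillary electrophoresis; bidirectional fitting versus DMSO.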

[2] = ATG_CMV_CIS: Attagene CIS-FACTORIAL HepG2 Assay for human CMV (Internal Marker) (AID 2282928); details: HepG2 CMV promoter reporter, transcription factor profiling; actives raise or lower the signal;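 further: endpoint acts as a background internal control marker rather than a target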
Method in brief: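 Endogenous transcription factor activity read in HepG2 via transfected cis-promoter reporter units. After 24 h dosing, reporter mRNA measured by RT-PCR/capillary electrophoresis; gain or loss of signal fit relative to DMSO.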

[3] = ATG_DR4_LXR_CIS: Attagene CIS-FACTORIAL HepG2 Assay for human Liver X Receptor (LXR), DR4 submotif (AID 2282929); details: HepG2 Attagene DR4 cis-reporter, mRNA transcription; actives raise or lower the signal
Method in brief: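 Total RNA from 24 h-treated, MRTU-transfected HepG2 cells underwent reverse transcription, PCR, fluorescent primer extension and restriction digestion before capillary electrophoresis. Both increases and decreases in reporter signal were fitted against DMSO.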

[4] = target: Aryl hydrocarbon receptor (Homo sapiens) (UniProt P35869); assay: ATG_Ahr_CIS: Attagene CIS-FACTORIAL HepG2 Assay for human Aryl Hydrocarbon Receptor (Ahr) (AID 2282930); details: HepG2 AhR cis-factorial reporter transcription; actives raise or lower the signal
Chain of Aryl hydrocarbon receptor (Homo sapiens) (P35869 whole entry, looked up): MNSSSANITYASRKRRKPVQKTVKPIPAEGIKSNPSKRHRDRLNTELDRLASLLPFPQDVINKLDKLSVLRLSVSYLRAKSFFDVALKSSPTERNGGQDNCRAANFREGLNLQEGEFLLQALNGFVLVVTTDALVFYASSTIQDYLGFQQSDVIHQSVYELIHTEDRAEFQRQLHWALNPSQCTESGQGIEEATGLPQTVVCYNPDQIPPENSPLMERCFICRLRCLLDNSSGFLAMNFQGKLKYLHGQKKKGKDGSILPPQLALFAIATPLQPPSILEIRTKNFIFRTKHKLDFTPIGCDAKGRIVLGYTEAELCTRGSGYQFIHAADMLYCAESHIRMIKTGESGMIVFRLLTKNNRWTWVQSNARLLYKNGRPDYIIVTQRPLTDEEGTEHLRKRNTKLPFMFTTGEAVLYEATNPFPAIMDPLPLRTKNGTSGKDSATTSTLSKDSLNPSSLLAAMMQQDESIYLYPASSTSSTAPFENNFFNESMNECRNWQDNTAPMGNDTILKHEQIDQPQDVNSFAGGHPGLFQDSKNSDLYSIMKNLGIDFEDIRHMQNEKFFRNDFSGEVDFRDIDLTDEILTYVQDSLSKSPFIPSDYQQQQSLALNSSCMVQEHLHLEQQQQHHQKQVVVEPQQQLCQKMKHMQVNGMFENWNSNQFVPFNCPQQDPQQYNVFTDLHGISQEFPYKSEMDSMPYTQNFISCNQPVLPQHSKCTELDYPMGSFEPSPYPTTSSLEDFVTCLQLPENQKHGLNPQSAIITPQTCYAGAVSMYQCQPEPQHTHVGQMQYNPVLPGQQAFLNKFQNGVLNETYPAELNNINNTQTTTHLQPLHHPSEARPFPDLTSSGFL
Method in brief: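 HepG2 cells transiently transfected with cis-element-driven multiplexed reporter units; endogenous AhR activity read as reporter mRNA 24 h after dosing, via RT-PCR, 6-FAM labelling, HpaI digestion and capillary electrophoresis. Bidirectional fit relative to DMSO.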

[5] = ATG_AP_1_CIS: Attagene CIS-FACTORIAL HepG2 Assay for human Activator Protein 1 (AP-1) (AID 2282931); details: HepG2 Attagene cis-factorial AP-1 reporter mRNA; actives raise or lower the signal
Method in brief: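 HepG2, transient cis-reporter transfection; 24 h; readout RT-PCR/CE fluorescence; DMSO baseline, gain and loss fitted.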

[6] = ATG_AP_2_CIS: Attagene CIS-FACTORIAL HepG2 Assay for human Activator Protein 2 (AP-2) (AID 2282932); details: HepG2 AP-2 cis-reporter, Attagene transcription factor profiling; actives raise or lower the signal
Method in brief: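 Multiplexed mRNA reporter assay in HepG2: cis-regulated units report endogenous factor activity after 24 h treatment. Fluorescence from capillary electrophoresis of RT-PCR products gives the signal, with DMSO as baseline.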

[7] = ATG_BRE_CIS: Attagene CIS-FACTORIAL HepG2 Assay for human Bone Morphogenetic Protein (BMP) Response Element (BRE) (AID 2282933); details: HepG2 BMP response element reporter, Attagene transcription factor profiling; actives raise or lower the signal
Method in brief: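 Fluorescence-labelled reporter cDNA fragments, separated by capillary electrophoresis, gave the signal for this component of a 52-readout multiplex. HepG2 cells were transfected, exposed to chemicals for 24 h, and compared with DMSO using bidirectional fitting.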

[8] = target: Retinoic acid receptor alpha (Homo sapiens) (UniProt P10276); assay: ATG_DR5_RAR_CIS: Attagene CIS-FACTORIAL HepG2 Assay for human Retinoic Acid Receptor Alpha (RARE), DR5 submotif (AID 2282934); details: HepG2 Attagene cis-factorial RARE DR5 reporter, mRNA; actives raise or lower the signal
Chain of Retinoic acid receptor alpha (Homo sapiens) (P10276 whole entry, looked up): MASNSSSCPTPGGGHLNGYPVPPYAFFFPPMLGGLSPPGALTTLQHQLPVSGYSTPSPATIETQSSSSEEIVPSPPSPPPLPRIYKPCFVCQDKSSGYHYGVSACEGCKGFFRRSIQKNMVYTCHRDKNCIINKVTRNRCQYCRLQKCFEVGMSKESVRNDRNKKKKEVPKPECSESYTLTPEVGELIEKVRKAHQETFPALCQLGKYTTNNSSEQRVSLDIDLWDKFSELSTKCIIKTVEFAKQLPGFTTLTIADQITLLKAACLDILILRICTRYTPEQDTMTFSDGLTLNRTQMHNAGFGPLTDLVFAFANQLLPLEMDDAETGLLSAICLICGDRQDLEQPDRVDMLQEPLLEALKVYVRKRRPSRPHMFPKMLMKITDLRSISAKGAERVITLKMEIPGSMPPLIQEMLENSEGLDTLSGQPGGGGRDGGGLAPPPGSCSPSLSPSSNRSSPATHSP
Method in brief: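 HepG2 cells transiently transfected with multiplexed reporter units; DR5 cis-element drives reporter through endogenous transcription factors. After 24 h dosing, reporter mRNA quantified by RT-PCR, fluorescent labeling, HpaI digestion and capillary electrophoresis; bidirectional fitting versus DMSO.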

[9] = target: Transcription factor E2F1 (Homo sapiens) (UniProt Q01094); assay: ATG_E2F_CIS: Attagene CIS-FACTORIAL HepG2 Assay for human E2F Transcription Factor 1 (AID 2282935); details: HepG2 Attagene cis-reporter, E2F reporter RNA transcripts; actives raise or lower the signal
Chain of Transcription factor E2F1 (Homo sapiens) (Q01094 whole entry, looked up): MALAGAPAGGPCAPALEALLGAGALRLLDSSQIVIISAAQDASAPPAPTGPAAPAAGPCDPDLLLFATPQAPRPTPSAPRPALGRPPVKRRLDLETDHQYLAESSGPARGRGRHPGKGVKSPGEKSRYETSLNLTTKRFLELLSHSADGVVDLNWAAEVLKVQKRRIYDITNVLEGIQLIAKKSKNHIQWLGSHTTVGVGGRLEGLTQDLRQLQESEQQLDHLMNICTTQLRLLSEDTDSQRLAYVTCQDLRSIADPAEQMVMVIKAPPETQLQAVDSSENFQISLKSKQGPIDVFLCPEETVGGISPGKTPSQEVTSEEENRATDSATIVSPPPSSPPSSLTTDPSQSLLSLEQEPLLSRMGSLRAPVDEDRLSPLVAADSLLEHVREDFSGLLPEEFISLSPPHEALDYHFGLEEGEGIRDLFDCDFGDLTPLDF
Method in brief: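 Measures reporter transcript levels via RT-PCR with capillary electrophoresis detection in HepG2 cells harboring cis-regulated reporter units; 24 h post-dose; bidirectional curve fitting with DMSO as baseline.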

SMILES	outcome [1]	outcome [2]	outcome [3]	outcome [4]	outcome [5]	outcome [6]	outcome [7]	outcome [8]	outcome [9]	AC50 [1]	AC50 [4]
C#CC(C)N(C)C(=O)Nc1ccc(Cl)cc1 (configuration not stated)	inactive	inactive	inactive	inactive	inactive	inactive	inactive	inactive	inactive		
CCOC(=O)c1ccc(N)cc1	inactive	inactive	inactive	inactive	inactive	inactive	inactive	inactive	inactive		
CCc1ccc(O)c(OC)c1	inactive	inactive	inactive	inactive	inactive	inactive		inactive	inactive		
CCCC(C)=O	inactive	inactive	inactive	inactive	inactive	inactive	inactive	inactive	inactive		
C=C(C)C(=O)OCC(CC)(COC(=O)C(=C)C)COC(=O)C(=C)C	inactive	inactive	inactive	inactive	inactive	inactive	inactive	inactive	inactive		
O=C(O)c1cccnc1C(=O)O	inactive	inactive		inactive		inactive	inactive	inactive	inactive		
CS(C)=O	inactive	inactive	inactive	inactive	inactive	inactive		inactive	inactive		
COC(C)(C)CCO	inactive	inactive	inactive	inactive	inactive	inactive		inactive	inactive		
C=CCOC(=O)CCCCCC	inactive	inactive	inactive	inactive	inactive	inactive	inactive	inactive	inactive		
CCCCCCC(O)CCCCCCCCCCC(=O)O (configuration not stated)			inactive	inactive	inactive	inactive	inactive	inactive	inactive		
CCCCCCCC(=O)OCC(O)CO (configuration not stated)	inactive		inactive	inactive		inactive	inactive	inactive	inactive		
CCOCCOCCOCC	inactive	inactive	inactive	inactive	inactive	inactive	inactive	inactive	inactive		
OCc1ccc(Cl)cc1Cl	inactive		inactive	inactive	inactive	inactive	inactive	inactive	inactive		
CCCCC(CC)COC(C)=O (configuration not stated)	inactive	inactive	inactive	inactive	inactive	inactive	inactive	inactive	inactive		
NCCNc1cccc2ccccc12		inactive	inactive		inactive		inactive	inactive	inactive	169 µM (active)	7.19 µM (active)
CCCCCC(=O)CC	inactive	inactive	inactive	inactive	inactive	inactive	inactive		inactive		
